Results as given in PubChem BioAssay AID1053173 (Broad Institute, 2014).
Screen size: about 1,500 compounds; about 390 (26%) were called active. No rule for the calls is given here. Not all results are given here. Potency and affinity values are given separately.

biological target: Histone-lysine N-methyltransferase NSD2 (Homo sapiens) (UniProt O96028); experiment: blockers of NSD2 H4 peptide methylation – biochemical, AlphaScreen, cherry-picked samples, dose response (AID 1053173); details: 120 min; series mostly up to 10 µM; activity change, negative = inhibition: at the top concentration;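 also: 0% = neutral control wells and -100% = positive control wells on each plate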
Sequence (O96028 whole entry, looked up): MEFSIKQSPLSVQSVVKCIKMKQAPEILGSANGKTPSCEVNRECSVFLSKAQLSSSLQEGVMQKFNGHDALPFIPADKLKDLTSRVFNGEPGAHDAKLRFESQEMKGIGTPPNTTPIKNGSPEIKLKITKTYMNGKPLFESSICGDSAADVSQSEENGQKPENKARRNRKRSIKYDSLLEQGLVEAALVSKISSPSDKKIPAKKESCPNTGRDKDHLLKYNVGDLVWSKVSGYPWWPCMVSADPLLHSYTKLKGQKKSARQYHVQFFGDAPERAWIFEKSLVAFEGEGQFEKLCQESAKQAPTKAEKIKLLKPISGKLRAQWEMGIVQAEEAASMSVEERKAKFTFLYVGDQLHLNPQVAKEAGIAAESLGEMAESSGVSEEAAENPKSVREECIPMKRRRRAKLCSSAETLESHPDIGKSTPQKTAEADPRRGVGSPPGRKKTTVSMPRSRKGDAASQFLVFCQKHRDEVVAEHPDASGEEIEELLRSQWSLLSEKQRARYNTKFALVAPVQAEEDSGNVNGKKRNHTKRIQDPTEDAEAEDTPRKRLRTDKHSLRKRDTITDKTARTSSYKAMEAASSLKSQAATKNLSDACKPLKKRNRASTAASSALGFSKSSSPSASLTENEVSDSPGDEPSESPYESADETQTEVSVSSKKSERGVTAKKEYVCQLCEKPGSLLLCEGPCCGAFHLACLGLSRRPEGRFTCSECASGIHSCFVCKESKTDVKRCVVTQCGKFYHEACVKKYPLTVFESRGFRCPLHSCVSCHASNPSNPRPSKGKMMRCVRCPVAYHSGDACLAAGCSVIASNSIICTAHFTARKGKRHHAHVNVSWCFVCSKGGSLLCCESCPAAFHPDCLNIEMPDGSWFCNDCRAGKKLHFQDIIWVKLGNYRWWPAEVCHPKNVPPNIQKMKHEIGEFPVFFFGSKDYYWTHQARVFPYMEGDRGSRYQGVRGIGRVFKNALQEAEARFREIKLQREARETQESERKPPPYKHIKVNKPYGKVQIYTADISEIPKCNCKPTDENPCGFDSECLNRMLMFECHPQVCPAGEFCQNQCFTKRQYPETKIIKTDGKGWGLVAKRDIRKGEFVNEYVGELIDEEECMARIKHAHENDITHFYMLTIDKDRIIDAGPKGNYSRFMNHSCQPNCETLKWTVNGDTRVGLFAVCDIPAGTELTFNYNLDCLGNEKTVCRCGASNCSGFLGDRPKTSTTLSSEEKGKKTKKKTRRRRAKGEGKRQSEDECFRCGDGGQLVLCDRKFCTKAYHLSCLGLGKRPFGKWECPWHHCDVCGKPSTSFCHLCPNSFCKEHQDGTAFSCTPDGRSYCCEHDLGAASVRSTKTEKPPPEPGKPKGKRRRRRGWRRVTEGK

Activity change, negative = inhibition, inactive:
Cc1cccc(Nc2nc(NCc3ccco3)nc(N)c2[N+](=O)[O-])c1 -4.37%
CC1=CCC2C(=O)N(c3cccc(C(=O)N(C)C4CCCCC4)c3)C(=O)C2C1 (stereo not given) 0.384%
CCN(CC)CCOc1ccc(C=NNc2nc3c([nH]2)c(=O)n(C)c(=O)n3C)cc1 -11.9%
COc1ccc(CNC(=O)c2nnn(-c3cccc(C(F)(F)F)c3)c2N)cc1 4.73%
CC(=O)Nc1ccc(C(=O)OCC(=O)/C(C#N)=C(\C)N)cc1 -2.9%
O=C(Nc1nccs1)c1ccc2nccnc2c1 -5.53%
CC1CCCCC1NC(=O)COC(=O)c1ccc2c(=O)n3c(nc2c1)CCC3 (stereo not given) -1.1%
Cc1ccc(NC(=O)CCN2CCN(C/C=C/c3ccccc3)CC2)cc1C -7.29%
CCCCOc1ccc(-c2ncc(N)cn2)cc1 7.56%
O=C(O)CC1S/C(=N/N=C/c2ccc(-c3ccc(Cl)cc3[N+](=O)[O-])o2)NC1=O (stereo not given) -8.04%
COc1ccccc1OCC(=O)Nc1ccccc1C(=O)N1CCCC1 -4.11%
COc1ccccc1NC(=O)c1ccc(-n2cccn2)nc1 -1.08%
CC12CC3(C)CC(C)(C1)CC(C(=O)NC1=NCCS1)(C2)C3 2.75%
Cc1oc(-c2cccs2)nc1CN1CCN(C2CCCC2)C(CCO)C1 (stereo not given) -3.19%
COC(=O)c1nn(C)c(=O)[nH]c1=O 1.85%
CC(=O)c1c(C)[nH]c(C(=O)CSc2nnc(-c3ccco3)n2Cc2ccccc2)c1C 3.53%
CC1=NN(c2ccc(S(=O)(=O)O)cc2Cl)C(=O)C1 4.11%
CCCCN(C)C(=O)C1CCN(Cc2cccc(OCc3ccccc3)c2)CC1 -1.82%
O=C(NCc1ccc(F)cc1)C1CCCN1S(=O)(=O)c1ccccc1C(F)(F)F (stereo not given) 4.09%
CCN1CCCC1CNC(=O)c1ccc2c(c1)N(Cc1cccc(Cl)c1)C(=O)c1ccccc1S2(=O)=O (stereo not given) -7.05%
COC(=O)c1sc(S(=O)(=O)Nc2ccc(C)c(C)c2)c(C(=O)OC)c1C -4.84%
COc1cc2c(oc(=O)c3cc(C)cc(OC)c32)c2c(C3OC(C)C(O)C(C)(O)C3O)ccc(O)c12 (stereo not given) -1.96%
COc1cccc(C2c3c(oc4ccccc4c3=O)C(=O)N2CCCN(C)C)c1OC (stereo not given) -0.912%
Cc1[nH][nH]c(=O)c1C(c1ccc2c(c1)OCO2)c1c(C)[nH][nH]c1=O -2.41%
Cc1cccc(C)c1NC(=S)N(CCCN1CCN(C)CC1)Cc1cccs1 -1.78%
O=C(COC(=O)c1ccc([N+](=O)[O-])s1)Nc1ccccc1 -2.69%
O=C(Cc1ccc(Br)cc1)Nc1ncc([N+](=O)[O-])s1 -2.73%
Cc1ccc2[nH]c3c(c2c1)CN(C(=O)CN(C)CC1OCCO1)CC3 -1.22%
CN1CCCCCC1=Nc1ccc([N+](=O)[O-])cc1 -6.03%
N#Cc1ccc(CSc2ncccn2)cc1 -3.28%
COc1ccc2ccccc2c1C1CC(=O)N2CN(C)CSC2=C1C#N (stereo not given) -2.35%
Cc1cccc(C(=O)Nc2cccc(-c3cnc4ccccc4n3)c2)c1 0.722%
C/C(=N\O)C(C)Oc1ccc(Cl)cc1 (stereo not given) -0.765%
NC(=O)c1oc2ccc(Cl)cc2c1N 2.14%
CCc1ccc(N2CN=c3s/c(=C\c4ccccc4)c(=O)n3C2)cc1 -0.972%
CCN1CCN(Cc2nc(N)nc(Nc3ccc(C)c(C)c3)n2)CC1 -4.72%
CSc1nnc2c(n1)OC=Nc1ccccc1-2 -1.34%
COc1ccc(C2N(C(=O)C(F)(F)F)C(C)CN2S(=O)(=O)c2ccc(C)cc2)cc1 (stereo not given) 3.6%
Nc1ccc(N(CCO)CCO)cc1 -10.2%
O=C(CSCC(=O)N1CCOCC1)Nc1nc(-c2ccccc2)cs1 3.11%
Cc1cccc(NC(=O)CCN2CCCCC2)c1 2.22%
O=C(OC(C(=O)NC1CCCCC1)c1ccccn1)c1cccs1 (stereo not given) 2.7%
C/C(NCCc1ccccc1)=C1/CCOC1=O 3.57%
COC(=O)c1ccc(/C=N/N2CCN(Cc3ccccc3)CC2)cc1 -6.96%
CCCCCCCCn1cnc2c(N)c(C)c(C)cc21 -2.93%
Cc1cc(Cl)cc(Br)c1OCCCN1C(=O)NC(C)(C)C1=O 0.235%
CC(=O)C1=C(O)C(=O)N(Cc2cccnc2)C1c1ccccc1 (stereo not given) 1.51%
Cc1ccc(OCc2cnc(Cl)s2)c(C)c1 5.09%
CC(=O)N=Cc1c(C)c(C#N)c(=O)n(C)c1O -1.78%
Oc1cccc(NC(=S)N=Nc2c(O)[nH]c3ccc(Br)cc23)c1 -7.09%
CCOc1ccc2nc(SCC(=O)NCc3ccco3)sc2c1 4.48%
N#Cc1c(NC(=O)c2ccncc2)sc2c1CCC2 -9.64%
COC(=O)N/N=C1/C/C(=N\NC(=O)OC)c2ccccc21 -6.25%
COc1cc(OC)nc(NC2OC(=O)c3ccccc32)n1 (stereo not given) 1.18%
CC(CS(=O)(=O)c1ccc2c(c1)NC(=O)CS2)C(=O)NCc1ccccc1Cl (stereo not given) -10.3%
Cc1cccc(/C=N/NC(=O)C(C)Nc2cccc3ccccc23)n1 (stereo not given) -8.21%
CC(Nc1cccc2ccccc12)C(=O)N/N=C/c1ccccn1 (stereo not given) -4.45%
Cc1ccc(Cl)cc1NC(=O)C[n+]1ccc(Cc2ccc([N+](=O)[O-])cc2)cc1 -11.1%
O=C(CSc1nnc(-c2ccccc2O)o1)NC1CCCCC1 -3.18%
O=C(O)CN1C(=O)/C(=C\c2cccc(OCc3ccc(F)cc3)c2)SC1=S -11.4%
Cc1cccc(C)c1NC(=O)c1c[nH]c2ccccc12 1.49%
O=C1/C(=C/c2ccccc2)CN(C(=O)CCN2CCOCC2)C/C1=C\c1ccccc1 -3.75%
O=Cc1ccc(OC(=O)C2CC(=O)N(c3ccc(F)cc3)C2)cc1 (stereo not given) 1.57%
Cc1ccc(NC(=O)C[n+]2ccn(C3=C([O-])c4ccccc4C3=O)c2)cc1 -3.33%
Cc1c(C(=O)NC(C)C)oc2c1-c1[nH]ncc1CC2 0.875%
O=C(Nc1nnc(SCc2ccc(F)cc2)s1)c1ccccn1 -3.31%
c1ccc(CN2CCN(c3nc(-c4ccccc4)nc(-n4ccnc4)n3)CC2)cc1 -6.94%
O=C1NC(NS(=O)(=O)c2ccccc2)(C(F)(F)F)C(=O)N1c1cccc(Cl)c1 (stereo not given) 2.53%
CC(C)Sc1nnc([C@H](Cc2c[nH]c3ccccc23)NC(=O)OC(C)(C)C)o1 -0.557%
O=[N+]([O-])c1cccc(NC(=S)N2CCOCC2)c1 -0.806%
CCOC(=O)c1cc(S(=O)(=O)Nc2ccc(OC)cc2OC)cn1C -1.2%
O=S(=O)(Nc1cc(Sc2cccc3cccnc23)c(O)c2ccccc12)c1ccccc1 -6.01%
Cc1cc(C)nc(NS(=O)(=O)c2ccc(NC(=O)c3ccccc3Br)cc2)n1 -0.118%
NS(=O)(=O)c1ccc(CNC(=O)CCCSc2ccccc2)cc1 -3.02%
CCNC(=O)Cc1ccc(NS(=O)(=O)c2ccc(F)cc2)cc1 -0.17%
